# Source: PubChem BioAssay (EPA / NIEHS)
# Records with an inconclusive call do not appear. Activity calls are given as the source filed them. The calls were made as follows: active = hit-call score of the fitted dose curve at least 0.9, where 1 is the maximum; inconclusive = response in the unintended direction; inactive = score below 0.9.
# Target: Oxysterols receptor LXR-alpha (Homo sapiens) (UniProt Q13133)
# Assay: ATG_LXRa_TRANS: Attagene TRANS-FACTORIAL HepG2 Assay for human Liver X Receptor alpha (LXRa) (AID 2282980)
# Details: HepG2 Attagene TRANS reporter, LXRa transactivation
# How it was run: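 Transient HepG2 transfectants, 24 h dosing, RT-PCR/CE mRNA reporter quantitation; gain-of-signal vs DMSO.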
# Oxysterols receptor LXR-alpha (Homo sapiens), sequence (Q13133 whole entry, looked up): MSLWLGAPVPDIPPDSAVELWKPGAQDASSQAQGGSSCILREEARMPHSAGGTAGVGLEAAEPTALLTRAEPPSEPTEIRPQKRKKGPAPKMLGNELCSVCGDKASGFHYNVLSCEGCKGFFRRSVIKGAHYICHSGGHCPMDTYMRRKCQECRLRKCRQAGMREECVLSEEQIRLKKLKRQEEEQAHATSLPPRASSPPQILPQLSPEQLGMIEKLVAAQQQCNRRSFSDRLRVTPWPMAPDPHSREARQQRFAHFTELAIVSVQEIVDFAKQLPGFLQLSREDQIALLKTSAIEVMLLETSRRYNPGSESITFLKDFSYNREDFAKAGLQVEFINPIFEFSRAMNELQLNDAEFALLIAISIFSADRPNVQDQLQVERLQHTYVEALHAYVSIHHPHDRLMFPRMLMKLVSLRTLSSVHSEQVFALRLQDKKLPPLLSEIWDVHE
row,SMILES,outcome
1,CCOC(=O)[C@@H](C)Oc1ccc(Oc2nc3ccc(Cl)cc3o2)cc1,inactive
2,CCCCCCCCCCCCCCCC(=O)OC/C=C(C)/C=C/C=C(C)/C=C/C1=C(C)CCCC1(C)C,inactive
3,CSc1c(Cl)c(Cl)c(Cl)c(Cl)c1Cl,inactive
4,CC(C)(C)OC(=O)c1ccc(O)cc1,inactive
5,Cc1cc(S(=O)(=O)O)ccc1N=Nc1c(O)ccc2ccccc12,inactive
6,C[C@H]1C[C@@H](O)CC(C)(C)C1,inactive
7,CCCCCCCCCCCCN1CCCCCC1=O,inactive
8,Cc1ccc(S(=O)(=O)Oc2ccc(N=Nc3ccc(-c4ccc(N=Nc5c(O)ccc6cc(S(=O)(=O)O)cc(S(=O)(=O)O)c56)c(C)c4)cc3C)cc2)cc1,inactive
9,Cc1cc(CCC(=O)OCCOCCOCCOC(=O)CCc2cc(C)c(O)c(C(C)(C)C)c2)cc(C(C)(C)C)c1O,inactive
10,C=CC(C)(O)CCC=C(C)C (configuration not stated),inactive
11,C[Si](C)(C)O[Si](C)(C)C,inactive
12,CCCCC(CC)COC(=O)c1ccc(O)cc1 (configuration not stated),inactive
13,CN(C)CCOc1ccc(/C(=C(/CCCl)c2ccccc2)c2ccccc2)cc1,inactive
14,Nc1ccc2cc(S(=O)(=O)O)cc(O)c2c1N=Nc1ccccc1C(F)(F)F,inactive
15,CCc1cc(Cc2cc(CC)cc(C(C)(C)C)c2O)c(O)c(C(C)(C)C)c1,inactive
16,O=C(Nc1ccc([N+](=O)[O-])cc1)Nc1ccc([N+](=O)[O-])cc1 (tested in a mixture with another compound),inactive
17,O=C(Nc1ccc2c(c1)Cc1ccccc1-2)C(F)(F)F,inactive
